Screens deposited in PubChem BioAssay by National Center for Advancing Translational Sciences (NCATS).
LDHA inh – blocks human lactate dehydrogenase A | AID 1347041 | actives 0.15% (n = 480,000) | activity change, % (values are at about 110 or 230 µM) | purified LDHA, NADH/diaphorase-resazurin fluorescence; hits give low values; in the data active = activity change below about -30%; inconclusive = mostly about -25% to -30%;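 note: plate controls were DMSO wells for no effect and wells without enzyme for full effect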
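LDH5 2 nM; NADH 0.06 mM, pyruvate 0.2 mM; 200 mM Tris pH 7.4, EDTA, Tween-20; 5 min RT. Detection: diaphorase 0.133 mg/mL + resazurin 37 µM, fluorescence ex540/em590 at 0 and 20 min; normalized to enzyme-free and DMSO wells.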
EPAC2 ag – activates human EPAC2 exchange factor; EPAC2 activation, biochemical qHTS; response scale: 100% = 6.5 mM cAMP response; Potency, µM (doses to about 154 µM), without a hit: at the top dose activation, actives largely listed as activators; actives 0.079% (n = 360,000); AID 720711; note: potency is the fitted concentration of half-maximal effect; nearly all actives have a fitted effect of over 50% in size
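Nucleotide exchange monitored as fluorescence drop when BODIPY-GDP leaves Rap1B. Reaction: 100 nM EPAC2, 250 nM RAP1B-BODIPY-GDP, 50 uM GDP, room temperature, kinetic read over 30 min. Activity expressed relative to 6.5 mM cAMP.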
EPAC2 antag – blocks human EPAC2 exchange factor | Q8WZA2 | Potency, µM (series often up to 114 µM), for inactives: at the highest dose activity, negative = inhibition, usual class: inhibitors | actives 0.18% (n = 360,000) | EPAC2 GEF exchange of Rap1B-BODIPY-GDP, fluorescence; note: potency is the fitted concentration of half-maximal effect; % is set by controls: 0 for no effect and ±100 for the full control effect; nearly all actives have a fitted effect of over 45% in size
EPAC1 antag – antagonists of human EPAC1. O95398. EPAC1 GEF assay, Rap1b-BODIPY-GDP exchange fluorescence. Potency, µM (series often up to 115 µM), for the others: at the top dose activity change, negative = inhibition, usual class: inhibitors. actives 0.14% (n = 360,000). AID 720709;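 note: potency is the fitted concentration of half-maximal effect; plate controls were vehicle for no effect and positive control for full effect; nearly all actives have a fitted effect of over 50% in size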
Target sequence (O95398 whole entry, looked up): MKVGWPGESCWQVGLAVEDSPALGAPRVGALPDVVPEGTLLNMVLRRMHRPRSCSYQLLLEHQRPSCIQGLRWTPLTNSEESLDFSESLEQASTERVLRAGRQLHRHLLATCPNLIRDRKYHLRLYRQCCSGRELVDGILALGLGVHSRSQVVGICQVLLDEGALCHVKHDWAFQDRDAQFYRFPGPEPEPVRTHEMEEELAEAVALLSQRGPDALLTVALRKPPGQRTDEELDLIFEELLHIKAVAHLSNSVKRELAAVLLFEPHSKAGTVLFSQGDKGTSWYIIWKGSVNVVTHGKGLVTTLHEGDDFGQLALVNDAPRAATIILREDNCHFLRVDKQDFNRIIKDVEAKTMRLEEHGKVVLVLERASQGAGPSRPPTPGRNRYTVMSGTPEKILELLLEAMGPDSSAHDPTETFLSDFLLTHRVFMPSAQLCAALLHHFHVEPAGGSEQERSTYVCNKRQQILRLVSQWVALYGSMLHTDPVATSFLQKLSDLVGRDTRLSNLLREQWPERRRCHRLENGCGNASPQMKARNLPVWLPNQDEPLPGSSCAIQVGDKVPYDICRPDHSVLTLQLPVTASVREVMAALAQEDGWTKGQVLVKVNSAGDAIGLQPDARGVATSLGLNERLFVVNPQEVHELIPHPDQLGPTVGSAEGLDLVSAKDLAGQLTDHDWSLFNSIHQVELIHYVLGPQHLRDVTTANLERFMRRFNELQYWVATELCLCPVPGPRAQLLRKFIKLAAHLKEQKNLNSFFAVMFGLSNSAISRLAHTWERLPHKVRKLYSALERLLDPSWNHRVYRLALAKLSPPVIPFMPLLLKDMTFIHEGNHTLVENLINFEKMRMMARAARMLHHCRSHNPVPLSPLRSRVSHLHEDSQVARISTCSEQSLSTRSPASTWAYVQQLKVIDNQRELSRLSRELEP
USP1-UAF1 inh – USP1/UAF1 (human) deubiquitinase inhibition; O94782; recombinant USP1/UAF1, Ub-Rhodamine cleavage fluorescence; Potency, µM (series often up to 57.1 µM), without a hit: top-dose activity change, negative = inhibition, actives largely listed as inhibitors; actives 0.23% (n = 390,000); AID 743255; note: potency is the fitted concentration of half-maximal effect; % is set by controls: 0 for no effect and ±100 for the full control effect; nearly all actives have a fitted effect of over 60% in size
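USP1/UAF1 complex at 1 nM was preincubated with compound for 15 min at room temperature, then Ub-Rho substrate (150nM final) was added. Fluorescence (480/540 nm) was read kinetically, 6 reads every 60 seconds.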
EPAC1 ag – EPAC1 (human) agonism; O95398; actives 0.073% (n = 360,000); Potency, µM (titrated, usually from 154 µM), inactives show at the top dose activation, hits mostly activators; EPAC1 agonist qHTS, biochemical assay; response scale: 100% = response to 6.5 mM cAMP; note: potency is the fitted concentration of half-maximal effect; nearly all actives have a fitted effect of over 60% in size
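EPAC1 100 nM, Rap1B–BODIPY-GDP 250 nM, unlabeled GDP 50 uM; compound titration; 5 min RT; kinetic read ex480/em540 at 5-min intervals ×30 min; data normalized to 6.5 mM cAMP agonist control.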
* hit, by the source's call; ? = inconclusive; · = not tested or not shown. Sampled rows, rich in hits. Any-hit rate of the full collection: about 0.56%. Unless noted, calls come from the whole dose curve; as a rule, active = well fitted curve in the direction sought with a large enough effect; inconclusive = small, poorly fitted or top-dose-only effect, or another doubt; inactive = no such curve, though single readings can be large; an effect the other way counts as inactive or inconclusive.

SMILES	LDHA inh	EPAC2 ag	EPAC2 antag	EPAC1 antag	USP1-UAF1 inh	EPAC1 ag
CC1CCc2cccc3c2N1c1cc(C#N)c(C#N)cc1O3 (stereo unspecified)	-0.6	24.4%	3.4%	22.2%	28.2µM*	1.1%
COc1cc(-c2ccc(Nc3ccccc3C(=O)O)c(OC)c2)ccc1Nc1ccccc1C(=O)O	25.1	-3.9%	-7.9%	79.4µM*	?	-8.7%
COc1cc(CNc2ccc(O)cc2)cc(Br)c1OCc1ccccc1	13.3	14.1%	?	39.8µM*	-26.9%	17.1%
CC1CC1c1ccc(/C=C(\C#N)C(=O)Nc2ccccc2Cl)o1 (stereo unspecified)	5.9	4.0%	4.7%	-13.9%	?	100µM*
O=C(CCC1CCCC1)Nc1ccc([N+](=O)[O-])cn1	-3.2	-1.9%	9.5%	103.1%	-12.5%	112µM*
Cc1cc2oc(=O)cc(CSc3nncn3C)c2cc1C	-20.6	·	·	·	·	·
c1ccc(CNCc2ccc(OCc3ccccc3)cc2)cc1	-0.5	·	·	·	·	·
COc1cccc(NC(=O)c2csc3c2CCCC3)c1	-2.1	12.5%	-8.7%	155.4%	-6.7%	100µM*
CCOP(=O)(OCC)c1nc(-c2ccc(Cl)cc2)oc1NCc1cccnc1	1.0	·	·	·	·	·
CN(C)C(=O)/C=C/c1csc(-c2ccc(F)cc2)n1	-7.4	·	·	·	·	·
O=c1[nH]cc(N=Cc2cc(Cl)cc(Cl)c2O)c(=O)[nH]1	4.3	-7.7%	-17.3%	-6.0%	?	100µM*
COc1ccc(S(=O)(=O)N(C)C2CCS(=O)(=O)C2)cc1C (stereo unspecified)	1.2	·	·	·	·	·
CC(C)Cc1csc(NC(=O)c2ccc(F)cc2)c1C(=O)O	-15.1	-2.1%	-1.4%	35.5µM*	-25.1%	4.9%
N=C1/C(=C\c2coc3ccccc3c2=O)C(=O)N=C2SC=CN12	3.9	112µM*	157.2%	60.4%	28.2µM*	89.1µM*
N#CCCCOC(=O)c1c[nH]c2ccccc12	0.3	·	·	·	·	·
COc1ccc(CNC(=O)C2CCN(S(=O)(=O)c3ccc4c(c3)CC(C)N4C(C)=O)CC2)cc1 (stereo unspecified)	-0.2	-0.5%	0.4%	-5.9%	-22.5%	10.1%
N#C/C(=C\c1ccccn1)c1nc2ccccc2s1	0.7	-106.7%	25.1µM*	?	424.4%	-42.0%
COc1cc(CNc2ccc(N3CCCC3)cc2)cc(Cl)c1OC	23.1	14.5%	-13.6%	-5.2%	?	3.0%
CCN(CC)c1ccc(/C=C(/C#N)C(=O)NC(C)C)o1	1.9	10.9%	-12.9%	11.7%	25.1µM*	13.0%
O=C(NCc1ccc(C(=O)N2CCCCC2)cc1)c1ccc(C(F)(F)F)cc1	-1.0	·	·	·	·	·
COC(=O)CC1(c2ccc(OC)cc2)C(=O)c2ccccc2C1=O	3.1	4.3%	44.7µM*	6.4%	-4.7%	5.7%
CCN(C(=O)c1ccco1)c1nc(-c2ccccc2)cs1	-33.8*	·	·	·	·	·
CCOC(=O)c1cc2c(ccn2C)n1CC(=O)N1CCN(c2cccc(C(F)(F)F)c2)CC1	23.1	-13.7%	?	56.2µM*	-19.6%	-29.3%
Cn1ccnc1CN(C1CC1)S(=O)(=O)c1cc(F)ccc1F	-5.9	·	·	·	·	·
COC(=O)Cn1c(Br)nc2c1c(=O)[nH]c(=O)n2C	-12.2	·	·	·	·	·
CC(=O)Oc1ccc2c(C)cc(=O)oc2c1C(=O)c1ccccc1	-34.6*	1.6%	-11.0%	-12.4%	2.6%	-1.6%
CCOC(=O)N1CCc2c(sc(NCc3ccc(N(C)C)cc3)c2C(=O)Nc2ccc(OC)cc2)C1	28.0	·	·	·	28.2µM*	·
